Shown are actives, neighbours in structure and some others; about 6% of the full set was active somewhere.
PLK1 PBD inh – blocks phosphopeptide binding to human PLK1 polo-box domain. P53350. Plk1 PBD binding of FITC phosphopeptide, fluorescence polarization. Potency, µM, hits mostly inhibitors. 360,000 compounds, 2.8% hits. AID 720504; further: series mostly up to about 57 µM; nearly all actives have a fitted effect of over 65% in size
Target sequence (P53350 whole entry, looked up, the tested form may be a part): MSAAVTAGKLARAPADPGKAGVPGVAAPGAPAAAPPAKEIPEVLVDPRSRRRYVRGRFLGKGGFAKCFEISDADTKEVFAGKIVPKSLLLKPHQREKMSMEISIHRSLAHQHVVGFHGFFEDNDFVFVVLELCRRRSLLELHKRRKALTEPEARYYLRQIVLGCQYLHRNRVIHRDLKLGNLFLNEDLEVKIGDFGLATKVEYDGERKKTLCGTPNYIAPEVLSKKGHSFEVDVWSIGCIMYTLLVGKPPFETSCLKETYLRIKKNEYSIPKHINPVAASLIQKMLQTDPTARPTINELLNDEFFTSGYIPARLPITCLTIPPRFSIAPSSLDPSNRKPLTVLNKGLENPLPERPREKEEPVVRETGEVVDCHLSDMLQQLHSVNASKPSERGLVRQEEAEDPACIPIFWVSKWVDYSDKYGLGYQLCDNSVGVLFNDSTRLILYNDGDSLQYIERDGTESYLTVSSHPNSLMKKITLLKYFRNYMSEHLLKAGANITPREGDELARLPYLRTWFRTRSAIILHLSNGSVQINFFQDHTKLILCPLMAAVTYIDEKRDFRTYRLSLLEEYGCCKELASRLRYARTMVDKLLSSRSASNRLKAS
Tau fluor cs – counter-screen for tau fibril formation inhibitors. 280,000 compounds, 0.93% hits. Potency, µM (top dose mostly 57.7 µM). tau K18 P301L Alexa594 fluorescence, heparin fibrillization; further: nearly all actives have a fitted effect of over 55% in size
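Human K18 P301L tau (15 uM unlabeled plus 0.24 uM Alexa 594-labeled, final) in 100 mM sodium acetate pH 7 was mixed with compound and 20 uM heparin and incubated 6 hr at 37 C.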
VDR inhibitor – blocks the human vitamin D receptor. 400,000 compounds, 0.93% hits. VDR-SRC2-3 peptide fluorescence polarization, 2 h. Potency, µM, hits mostly inhibitors. P11473
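Reagent solutions, kept cold and dark, are dispensed first; compounds are then pinned in at 23 nl, plates briefly spun, and incubated 2 h at ambient temperature. Inhibition of VDR–SRC2-3 peptide binding is read by fluorescence polarization.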
Tau FP inhib – inhibitors of human tau fibril formation | 280,000 compounds, 0.39% hits | P10636 | Potency, µM (top dose mostly 57.7 µM), usual class: inhibitors | K18 P301L tau heparin fibrillization, Alexa594 FP, 6 h; further: nearly all actives have a fitted effect of over 55% in size
Target sequence (P10636 561-689 P618L limits assumed): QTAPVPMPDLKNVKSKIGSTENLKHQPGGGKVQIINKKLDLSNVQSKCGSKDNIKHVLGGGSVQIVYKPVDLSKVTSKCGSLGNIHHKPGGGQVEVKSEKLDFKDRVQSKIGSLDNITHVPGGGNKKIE
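Recombinant K18 P301L […], labeled with Alexa 594 at 0.24 uM over 15 uM unlabeled; heparin inducer 20 uM final; 37 C, 6 hr; FP endpoint.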
Sfp PPTase inh – inhibitors of Bacillus subtilis Sfp phosphopantetheinyl transferase; Q9F4F7; Biochemical Sfp PPTase activity, qHTS; Potency, µM, usual class: inhibitors; 310,000 compounds, 3.5% hits;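 further: the enzyme is Sfp with the accession as filed and its product quenches rhodamine fluorescence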
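Compounds were incubated with enzyme (final 15 nM) for 15 min at room temperature before substrate addition started the reaction. Fluorescence at 525 nm excitation, 598 nm emission was recorded immediately and after 30 minutes.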
Tau ThT inhib – blocks human tau fibril formation measured by thioflavin T. recombinant tau K18 P301L (four-repeat tau fragment), heparin-induced fibrillization, ThT fluorescence. Potency, µM (highest dose often 57.4 µM), most hits filed as inhibitors. P10636. AID 1460. 270,000 compounds, 2.1% hits; further: nearly all actives have a fitted effect of over 55% in size
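Recombinant human tau K18 fragment […] carrying P301L, 15 uM unlabeled plus 0.24 uM Alexa 594-labeled, was fibrillized with 20 uM heparin in 100 mM sodium acetate pH 7 for 6 hr at 37 C; 30 uM ThT fluorescence read after 1 hr.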
Numbers stand for hits; . = inactive; ? = inconclusive; / = no result shown; ! = a repeat was not active; [ ] = dose if it differs, or a comment. The call rests on the fitted dose curve; in most records, active means well fitted curve in the direction sought with a large enough effect; inconclusive means small, poorly fitted or top-dose-only effect, or another doubt; inactive means no such curve, though single readings can be large; an effect the other way counts as inactive or inconclusive.

SMILES | PLK1 PBD inh | Tau fluor cs | VDR inhibitor | Tau FP inhib | Sfp PPTase inh | Tau ThT inhib
CCCCC(=O)OC1=C(C(=O)c2ccccc2)N(C)S(=O)(=O)c2ccccc21 | / | . | . | . | / | 14µM
COC(=O)c1cc(NC(=O)Cc2ccc(OC)c(OC)c2)cc(C(=O)OC)c1 | 27µM | . | ? | . | . | .
CCOc1cccc2sc(N(Cc3cccnc3)C(=O)c3ccc(C#N)cc3)nc12 | / | . | . | ? | / | .
COc1ccc(/C=C\c2onc(C)c2S(=O)(=O)N2CCC(C(=O)Nc3ccc(Cl)cc3)CC2)cc1 | / | . | . | ? | / | .
CCC(=O)NC(c1ccc(OC)c(OC)c1)c1cc(Cl)c2cccnc2c1O (stereo not given) | . | . | . | . | 56µM | .
COc1ccc(C(O)c2ncc(-c3ccccc3C)[nH]2)cc1 (stereo not given) | . | / | / | / | / | /
COc1cc(Cn2c3ccc(NC(=O)CCc4ccc(O)cc4)cc3c(=O)n2C)ccc1F | . | / | / | / | / | /
Cn1c(=O)c2[nH]c(N=NNc3ccccc3F)nc2n(C)c1=O | . | ? | 79µM | ? | 25µM | 14µM
CCOc1ccc(C2C(C(=O)Nc3ccccc3)=C(C)N=c3s/c(=C/c4cccc(OCC(=O)O)c4)c(=O)n32)cc1 (stereo not given) | ? | . | . | . | 79µM | .
O=C(Cn1sc2ccccc2c1=O)NC12CC3CC(CC(C3)C1)C2 | 3µM | . | ? | 20µM | 2.5µM | 16µM
CN(C)CCCNc1c2c(nc3ccccc13)CCC2 | 26.7µM | / | . | / | . | /
Cc1ccc(Cl)cc1NC(=S)N(CCCN1CCN(C)CC1)Cc1cccs1 | . | . | . | . | . | .
N#Cc1c(SCC(=O)O)nc(N2CCCCC2)c2c1CCCC2 | . | . | . | . | . | .
N#Cc1ccc(CN2CCN(C(=O)Cn3nc(C(N)=O)c4ccccc4c3=O)CC2)cc1 | . | / | . | / | . | /
COc1ccc(S(=O)(=O)NC(=O)C2(C)CCN2C(=O)Cc2ccc(C(C)(C)C)cc2)cc1 (stereo not given) | . | / | / | / | / | /
COc1cccc(Cn2c(=O)c(CCc3ccccc3)nc3cnc(OC)nc32)c1 | / | / | . | / | ? | /
COCCOC(=O)c1c(C)n(C)c2ccc(OC(=O)N3CCOCC3)cc12 | . | . | . | . | . | .
C=CCOC(=O)C1=C(C)NC(SC)=C(C#N)C1c1cccs1 (stereo not given) | . | . | . | . | . | .
COc1ccc(/C=C2\SC(=S)N(CCC(=O)Nc3ccccc3C(=O)O)C2=O)cc1 | ? | / | . | / | . | /
Cc1c(Cl)cccc1NC(=O)Cn1cccc1 | . | . | . | . | . | .
O=C(OCc1ccccc1)[C@@H]1COC(c2ccc(Br)cc2)=N1 | / | . | . | . | . | .
CN(C)Cc1ccccc1-c1cncnc1NCc1cccs1 | / | . | . | . | . | .
Cc1ccc(S(=O)(=O)Nc2ccc3ccccc3c2[N+](=O)[O-])cc1 | 30µM | / | . | / | / | /
CCOC(=O)c1c(C)[nH]c(C)c1C(=O)COC(=O)CNC(=O)c1ccc(OCC)cc1 | 30µM | . | . | . | . | .
CCOC(=O)c1ccc(NC(=O)Nc2ccc3c(c2)OCCO3)cc1 | . | 13µM[quencher] | . | ? | . | ?
SMILES | PLK1 PBD inh | Tau fluor cs | VDR inhibitor | Tau FP inhib | Sfp PPTase inh | Tau ThT inhib
COc1cccc(NC(=O)CCc2c(C)nc3ncnn3c2C)c1 | / | . | . | . | / | .
NCCC[C@@H](CC(=O)N[C@@H]1CCCC[C@H]1C(=O)N[C@H](CC(=O)N[C@@H](CCC(=O)O)CC(=O)O)Cc1ccccc1)NC(=O)C[C@H](Cc1c[nH]c2ccccc12)NC(=O)[C@@H]1CNCC[C@H]1N | / | . | . | . | . | .
CCOC(=O)c1cc2c(C)n(-c3ccc(OCC)cc3)c(C)c2ccc1=O | . | . | . | . | 79.4µM | ?
O=C(Nc1ccc(N2CCOCC2)cc1)c1ccc2nc(-c3ccco3)c(-c3ccco3)nc2c1 | . | ? | . | . | . | 2.5µM
Cc1ccc(-c2csc(N3CCN(c4ccc5nc(-c6ccncc6)n(CCN6CCCCC6)c5c4)CC3)n2)cc1 | ? | / | . | / | 56.2µM | /
CCc1cc2c3c(c1)C(C)CC(C)(C)N3C(=O)/C2=C1\SC(=O)NC1=O (stereo not given) | 29.9µM | ? | . | . | . | 14.1µM
O=C(NC1CCCCC1)C(c1ccncc1)N(Cc1ccccc1)C(=O)c1ccc(-c2ccccc2)[nH]1 (stereo not given) | . | . | . | . | . | .
COC(=O)c1cccc(-c2ccc(C(c3c(C)[nH][nH]c3=O)c3c(C)[nH][nH]c3=O)o2)c1 | 24µM | . | . | ? | 8.9µM | 7.9µM
COC(=O)Cc1c(C)nc2nc(-c3ccco3)[nH]n2c1=O | . | . | . | . | 56.2µM | .
CCCC[C@@H]1CN2[C@H](c3ccc(Br)cc3)[C@@H](C)CC[C@H]2C(=O)O1 | / | .[11.6 µM] | / | .[11.6 µM] | . | .[11.5 µM]
CCOC(=O)Cc1csc(NC(=O)c2sc3nc4c(C)cc(C)cc4cc3c2N)n1 | . | ? | . | . | . | 16µM
Cc1nc2ncccn2c1-c1csc(Nc2ccc(O)cc2)n1 | . | ? | . | . | ? | 10µM
O=C(O)c1cc([N+](=O)[O-])ccc1-c1ccc([N+](=O)[O-])cc1C(=O)O | . | / | / | / | / | /
Cc1ccc(CN(Cc2cccn2-c2nnc(N3CCCC3=O)s2)C(=O)Nc2ccccc2Cl)cc1 | / | . | . | . | / | .
COc1cc(/C=C/C(=O)c2c(O)cc(C)oc2=O)cc(OC)c1O | . | ? | 22µM! | . | . | 28µM
Cc1ccc(OCCn2c(C3CC(=O)N(Cc4ccc(F)cc4)C3)nc3ccccc32)c(C)c1 (stereo not given) | / | . | . | . | / | .
COc1ccc(-n2c(CCC(=O)O)ccc2-c2ccc(F)cc2)c(OC)c1 | . | / | . | / | . | /
C/C(=N/NC(=O)c1ccccn1)c1ccncc1 | . | / | . | / | 56µM | /
CC(=O)Cc1nsc(Nc2ccc(C)cc2)n1 | 27µM | . | ? | .[2.34 µM] | . | .
COc1ccccc1N(O)C1CC(=O)N(c2ccc(F)cc2)C1=O (stereo not given) | 5.3µM | 16µM[quencher] | ? | ? | ? | 14µM
CCC1CN(C(=O)N2CCC(C(=O)N3CCN(c4ccc(F)cc4)CC3)CC2)c2ccccc2O1 (stereo not given) | / | 2.5µM[quencher] | . | . | / | .
CCCCN(CCCC)CCNC(=O)c1cc(=O)[nH]c2ccc(S(=O)(=O)N3CCCCCC3)cc12 | / | . | . | . | / | .
O=C(c1ccc2ncsc2c1)N1CCN(c2ccccc2Cl)CC1 | ? | . | . | . | . | .
O=C(Oc1cccc(C(=S)N2CCOCC2)c1)c1ccccc1 | ? | / | . | / | 56.2µM | /
Fc1cc2[nH]c(=S)[nH]c2c(Br)c1N1CCSCC1 | 27µM | / | . | / | 50µM | /
O=C(NCCc1ccccc1)c1ccc2c(c1)CCN2S(=O)(=O)c1ccccc1 | / | . | . | . | / | .
Cc1coc2c1C(=O)C(=O)c1c-2ccc2c(C)cccc12 | ? | . | ? | ? | . | 2µM
CC(=O)c1c(C)[nH]c(C(=O)Nc2ccc(C)c(S(=O)(=O)Nc3ccc(C)cc3C)c2)c1C | . | 22µM[quencher] | . | ? | . | .
CN(C)S(=O)(=O)c1cc(NC(=O)CSc2nn(-c3ccc(Cl)cc3)c(=S)s2)ccc1Cl | . | ? | . | 25.1µM | . | ?
CC1=C(/C=C/C(C)=C/C=C/C(C)=C\C(=O)O)C(C)(C)CCC1 | ? | . | 50.1µM! | . | . | .
